# High-throughput results (PubChem BioAssay)
# Rows were chosen to be rich in hits. Some 4.1% of all compounds tested hit in one or more screens of this group.
# hgDAF-12 ag: activates the H. glycines DAF-12 receptor ligand-binding domain; HEK293 GAL4-hgDAF12 UAS-luciferase reporter, agonist luminescence; normalized to butyrate control; 370,000 compounds, 1.8% hits; activation, % at 6.8 µM;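 active = activation above a cutoff set at the mean of all screened compounds plus 3 SD, cut at about 10% in these data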;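 also: 0% = DMSO wells and 100% = sodium butyrate wells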
# DAX1 inh-1: NR0B1 (DAX1) inhibition | P51843 | 340,000 compounds, 0.99% hits | HEK293 Gal4-DAX1 luciferase reporter, luminescence | inhibition, % at 6.75 µM;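 active = inhibition above the mean over all tested compounds plus 3 SD, cut at about 4.2% in these data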;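 also: 0% = DAX1-transfected cells with DMSO and 100% = empty-vector control cells with DMSO; inhibition shows as a rise in luminescence from relieved DAX1 repression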
# hcDAF-12 act: H. contortus DAF-12 activation, primary screen. HEK293 hcDAF-12 lit1-tk-luc reporter, luminescence; 0% DMSO, 100% Δ7-dafachronic acid. activation, % at 6.8 µM. 370,000 compounds, 1.4% hits. AID 652067;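 active = activation above the mean of all tested compounds plus 3 SD, cut at about 5.5% in these data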;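 also: 100% = response to 3 µM Δ7-dafachronic acid high control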
# ssDAF-12 act: S. stercoralis DAF-12 activation, primary screen. activation, % at 6.8 µM. 370,000 compounds, 1% hits. HEK293 ssDAF-12/GRIP1 lit1-tk-luc reporter, luminescence; % of 3 µM dafachronic acid response;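 active = activation above the mean over all tested compounds plus 3 SD, cut at about 0.9% in these data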;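 also: 0% = DMSO-only wells and 100% = 3 µM delta7-dafachronic acid wells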
# DAX1 inh-2: DAX1 (NR0B1) inhibition, primary screen. HEK293T StAR-luciferase reporter, SF-1/DAX-1 repression relief. inhibition, % at 6.8 µM. 370,000 compounds, 1.1% hits. AID 652010;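 active = inhibition above the mean over all tested compounds plus 3 SD, cut at about 3.6% in these data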;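 also: 0% = DAX-1 cells with DMSO and 100% = cells lacking DAX-1 with DMSO; higher inhibition means more luminescence from relief of DAX-1 repression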
# DAX1 conf: confirmation of human DAX1 (NR0B1) inhibitors. shares compounds with DAX1 inh-2. HEK293T StAR-promoter luciferase reporter, SF-1/DAX-1 repression. inhibition, % at 6.8 µM. 2,400 compounds, 87% hits;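 active = inhibition above the average of every tested compound plus 3 SD, cut at about 3.8% in these data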;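 also: 0% = DAX-1 cells with DMSO and 100% = no DAX-1 control cells with DMSO; active compounds raise luminescence by relieving repression of the StAR reporter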
# Target sequence (P51843 whole entry, looked up): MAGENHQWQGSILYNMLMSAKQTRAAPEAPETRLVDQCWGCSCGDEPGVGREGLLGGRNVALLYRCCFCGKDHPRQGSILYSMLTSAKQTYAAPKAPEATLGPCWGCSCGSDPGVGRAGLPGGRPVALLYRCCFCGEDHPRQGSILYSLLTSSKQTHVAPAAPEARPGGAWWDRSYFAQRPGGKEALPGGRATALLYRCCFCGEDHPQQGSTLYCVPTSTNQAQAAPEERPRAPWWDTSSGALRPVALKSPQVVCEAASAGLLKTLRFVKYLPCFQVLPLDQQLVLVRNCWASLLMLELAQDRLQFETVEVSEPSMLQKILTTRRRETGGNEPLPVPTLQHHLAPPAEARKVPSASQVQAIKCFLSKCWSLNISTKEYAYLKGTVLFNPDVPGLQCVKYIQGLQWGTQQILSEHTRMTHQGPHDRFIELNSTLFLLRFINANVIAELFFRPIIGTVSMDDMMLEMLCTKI
# SF1 AF2mut Luc: nonselective inhibitor or artifact in SF-1 mutant DAX1 counter-screen | shares compounds with DAX1 inh-2 | HEK293 StAR-luciferase, SF-1 AF2 mutant, luminescence | inhibition, % at 6.8 µM | 2,400 compounds, 78% hits;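 active = inhibition above the mean of all tested compounds plus 3 SD, cut at about 3% in these data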;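 also: 0% = DAX-1 transfected cells with DMSO and 100% = cells without DAX-1 with DMSO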
# LXR ag: counter-screen for hcDAF-12 agonists: agonists of human LXR-beta; shares compounds with hcDAF-12 act; HEK293 Gal4-LXR tk-luc reporter, luminescence, 24 h; normalized: DMSO 0%, positive control 100%; activation, % at 6.8 µM; 3,400 tested, under 10 active; AID 743027;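 active = mean percent activation of the reporter above a cutoff set as the average over tested compounds plus their standard deviation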
# hcDAF12 conf: confirmation of H. contortus DAF-12 agonists. shares compounds with hcDAF-12 act. HEK293 hcDAF-12 lit1-tk-luc reporter, luminescence; % of Δ7-dafachronic acid response. activation, % at 6.8 µM. 3,400 compounds, 61% hits;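 active = mean activation across triplicate tests above the threshold derived from the earlier primary screen, cut at about 5.5% in these data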;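 also: 0% = DMSO only wells and 100% = 3 µM Δ7-dafachronic acid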
# Active calls of the source: *; x = no result given.
SMILES,hgDAF-12 ag,DAX1 inh-1,hcDAF-12 act,ssDAF-12 act,DAX1 inh-2,DAX1 conf,SF1 AF2mut Luc,LXR ag,hcDAF12 conf
Cc1cc(N2CCN(CC(C)(C)O)C[C@H]2C)ccc1N1CCN(Cc2ccccc2)[C@H](C)C1,1,x,-3,0,-2,x,x,x,x
O=C(Nc1cccc(O)c1)c1cc(-c2ccc3c(c2)OCO3)on1,7,-5,3,-1,2,x,x,x,x
Cc1cc(C(=O)COC(=O)C2=COCCO2)c(C)n1-c1cccc(F)c1,11*,1,7.2*,1.0*,9.3*,13*,4.0*,1,4
COc1ccc(-c2cc3ccccc3c(=O)o2)cc1,25*,x,12*,2.2*,7.7*,13*,6.6*,2,11*
CN(CCO)C1CN(Cc2cn(Cc3ccccc3F)nn2)S(=O)(=O)C1 (centres undefined),0,x,-1,-1,0,x,x,x,x
O=C(NCCc1ccccc1)c1ccccc1NC(=O)C1CC=CCC1C(=O)O (centres undefined),11*,0,11*,1.2*,4.7*,7.6*,7.5*,0,7.2*
Cc1cc(C)n(-c2nc3ccccc3nc2Nc2ccc(CC(=O)O)cc2)n1,0,0,2,-1,-2,x,x,x,x
N/C(=N\OC(=O)COc1ccccc1Cl)c1ccccn1,10,0,6.9*,1.1*,5.9*,12*,8.5*,1,8.0*
Cc1ccsc1/C=N/Nc1nc2ccccc2s1,20*,3,21*,5.5*,7.1*,16*,13*,2,23*
COc1ccc(/C=N\NC(=O)c2sccc2C)cc1Cn1nc(C)cc1C,11*,3,7.2*,1.2*,9.9*,1,-4,0,4
Nc1nc(-c2ccccc2)nc2sc3c(c12)CCCC3,18*,2,21*,3.0*,8.3*,17*,6.5*,2,17*
Cc1ccc(-c2nc3ccc(Br)cn3c2Cc2ccsc2)cc1,21*,x,5,1.1*,4.7*,8.6*,5.8*,x,x
CC(C)C(C(=O)Nc1ccccc1F)N1C(=O)c2ccccc2C1=O (centres undefined),5,1,8.0*,2.1*,0,x,x,0,5
O=C(NN1CCOCC1)c1cc(Cl)ccc1Cl,1,1,-1,0,-1,x,x,x,x
CCC(CC)CN1CCC(CN2C(=S)NC[C@@H]2Cc2ccccc2)CC1,-1,x,-2,-1,1,x,x,x,x
N#C/C(=C\c1ccc[nH]1)C(=O)Nc1ccccc1F,12*,1,12*,4.3*,7.4*,9.5*,7.0*,1,8.6*
Cc1ccc2oc(C(=O)Nc3cc(C)on3)c(C)c2c1,11*,3,11*,2.5*,5.5*,13*,8.0*,2,14*
Cc1ccc2nc(Cl)c(/C=N/Nc3ccc(C(=O)O)cc3)cc2c1,25*,0,15*,3.0*,11*,25*,8.6*,2,16*
O=C(/C=C/Nc1ccccc1F)c1cccs1,29*,0,26*,3.9*,5.7*,15*,7.8*,2,22*
Nc1nc(CN2CCCCCC2)nc(Nc2ccccc2)n1,0,0,-1,0,-1,x,x,x,x
C=CCN=C1NC(c2ccc(Cl)cc2)C(C(=O)OC)=C(C)N1Cc1ccccc1C(F)(F)F (centres undefined),-1,x,-1,-1,0,x,x,x,x
COc1ccc(/C=N/Nc2nc3ccccc3s2)cc1O,20*,-3,18*,3.2*,8.6*,21*,8.1*,2,19*
CCOC(=O)c1c(C)oc2c1c(CN1CCN(CCO)CC1)c(O)c1ccccc12,10,1,7.1*,1.1*,4.8*,4.2*,3.7*,0,6.8*
Cc1ccc(NC(=O)Nc2ccc3c(c2)OCO3)cc1F,11*,0,8.0*,0,7.5*,12*,9.6*,1,4
CC(=O)Nc1ccc(S(=O)(=O)Nc2nc3ccccc3s2)cc1,3,-1,1,-1,0,x,x,x,x
SMILES,hgDAF-12 ag,DAX1 inh-1,hcDAF-12 act,ssDAF-12 act,DAX1 inh-2,DAX1 conf,SF1 AF2mut Luc,LXR ag,hcDAF12 conf
COC(=O)[C@]12C[C@H](CC(=O)NCCC(C)C)C(=O)N(CCc3ccc(OC)c(OC)c3)C1=C[C@H](C1CCCC1)O[C@@H]2C,-1,x,-1,-2,-1,x,x,x,x
COc1ccc2nc(NC(=O)CSCc3c(C)noc3C)sc2c1,3,3,-1,0,1,x,x,x,x
N=c1c2c(-c3ccccc3)c(-c3ccccc3)n(CCc3ccccc3)c2ncn1C1CCC(O)CC1 (centres undefined),-5,x,0,-1,-2,x,x,x,x
COc1ccc(NC(=O)c2oc3ccccc3c2C)cn1,7,1,11*,1.1*,6.4*,6.1*,6.2*,0,9.8*
CN[C@H]1C[C@H]2c3cc(-c4ccccc4C)ccc3CCN2C[C@H]1[C@H](C)O,3,x,1,-2,-1,x,x,x,x
O=C(/C=C/Nc1ccc(Br)cc1F)c1ccco1,23*,-2,14*,1.5*,6.0*,7.7*,0,1,9.9*
CCOc1ccc(-c2cc(C(=O)NCc3ccc(F)cc3)[nH]n2)c(C)c1,3,x,-2,-1,0,x,x,x,x
CC(=O)CC[C@@H]1CC[C@]2(CCCN(C(=O)c3ccco3)C2)O1,0,x,0,0,0,x,x,x,x
O=C(NCc1ccncc1)c1nc(-c2cccs2)no1,0,0,-2,-1,-1,x,x,x,x
O=S1(=O)CC(O)C(Nc2ccccc2)C1 (centres undefined),-2,1,-2,-1,0,x,x,x,x
C/C(=N\NC(=O)c1cccs1)c1c(O)cc(C)oc1=O,12*,4.7*,6.6*,1.1*,6.9*,1,2,0,1
Cc1ccc(N/C=C/C(=O)c2cccs2)cc1,22*,-4,10*,1.4*,8.3*,6.3*,2,2,14*
